# Results: PubChem BioAssay (NCI)
# The panel holds about 83,000 compounds, 20% with a hit somewhere; the sample as a whole holds those more often.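 Results are percent growth after 48 hours of single-concentration exposure. 100 means growth as in untreated cells, lower positive values show inhibition; negative values down to -100 show cell death.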 A number with no mark means an inactive call. The source made the active and inactive calls. Rule for the calls: active = growth percent below 10; inactive = the rest.
# Key:
# Experiment in all cases: NCI-60 one-dose screen, 48 h (100 = growth as untreated, 0 = no growth, -100 = all killed)
# Details in all cases: 10 µM unless noted
# HT29 colon = tested on: HT29 colon
# SNB-75 CNS = tested on: SNB-75 CNS
# SNB-19 CNS = tested on: SNB-19 CNS
# U251 CNS = tested on: U251 CNS
# PC-3 prostate = tested on: PC-3 prostate
# SK-MEL-5 melanoma = tested on: SK-MEL-5 melanoma
# UACC-62 melanoma = tested on: UACC-62 melanoma
# LOX IMVI melanoma = tested on: LOX IMVI melanoma
# SK-MEL-28 melanoma = tested on: SK-MEL-28 melanoma
# SK-MEL-2 melanoma = tested on: SK-MEL-2 melanoma
# EKVX NSCLC = tested on: EKVX NSCLC
# SN12C renal = tested on: SN12C renal
# UO-31 renal = tested on: UO-31 renal
# TK-10 renal = tested on: TK-10 renal
# ACHN renal = tested on: ACHN renal
# CAKI-1 renal = tested on: CAKI-1 renal
# CCRF-CEM leukemia = tested on: CCRF-CEM leukemia
# MOLT-4 leukemia = tested on: MOLT-4 leukemia
# A498 renal = tested on: A498 renal
Compound,growth (HT29 colon),growth (SNB-75 CNS),growth (SNB-19 CNS),growth (U251 CNS),growth (PC-3 prostate),growth (SK-MEL-5 melanoma),growth (UACC-62 melanoma),growth (LOX IMVI melanoma),growth (SK-MEL-28 melanoma),growth (SK-MEL-2 melanoma),growth (EKVX NSCLC),growth (SN12C renal),growth (UO-31 renal),growth (TK-10 renal),growth (ACHN renal),growth (CAKI-1 renal),growth (CCRF-CEM leukemia),growth (MOLT-4 leukemia),growth (A498 renal)
NC(=NCCCOc1ccc(F)cc1)Nc1ccc(Cl)cc1,13.8%,80.9%,55.2%,76.7%,50.2%,4.33% (active),56.8%,83.9%,88.3%,84.6%,52.8%,65.1%,49.1%,64%,18.3%,39%,49.7%,23.5%,–
C[C@H]1[C@H]2[C@H]3CC[C@@H]4[C@@]5(C)CC[C@H](O)C(C)(C)[C@@H]5CC[C@@]4(C)[C@]3(C)CC[C@]23CO[C@]1(C)[C@@H](C(=O)/C=C\c1ccco1)C3,98.1%,78.4%,–,69.4%,92.7%,8.55% (active),7.16% (active),89%,36.7%,9.51% (active),105%,101%,77%,97.4%,44.3%,55.8%,101%,–,96.2%
C#Cc1cccc(NC(=O)c2cccc(NC(=O)CCl)c2)c1,-7.83% [8.25 µM] (active),-21.9% [8.25 µM] (active),–,–,-70.8% [8.25 µM] (active),-93.8% [8.25 µM] (active),-33.7% [8.25 µM] (active),-89% [8.25 µM] (active),37.4% [8.25 µM],30.8% [8.25 µM],86.1% [8.25 µM],-65.9% [8.25 µM] (active),-98.9% [8.25 µM] (active),-72.4% [8.25 µM] (active),-96.8% [8.25 µM] (active),0.818% [8.25 µM] (active),8.26% [8.25 µM] (active),–,46.6% [8.25 µM]
CN1CCN(c2ccc(NC3=C(Cl)C(=O)c4ncccc4C3=O)cc2C(F)(F)F)CC1,78.3%,96.9%,101%,88.6%,62.9%,92.8%,87%,-56.2% (active),76.9%,89%,110%,93.9%,-80.4% (active),-65.9% (active),-56.2% (active),-95.6% (active),-1.56% (active),1.95% (active),–
CNCCn1c(=O)c2cc(OC)c(OC)cc2c2ccc3cc4c(cc3c21)OCO4,2.8% (active),-0.403% (active),8.32% (active),5.74% (active),8.41% (active),-60.7% (active),-79.7% (active),-46.1% (active),-34.2% (active),-76.1% (active),-6.68% (active),2.31% (active),-66.4% (active),-68.9% (active),-76% (active),-84.9% (active),-1.64% (active),-10.3% (active),–
C=C1C(=O)O[C@H]2[C@H]1CC/C(COC(=O)NCCc1c[nH]c3ccc(OC)cc13)=C\CC[C@@]1(C)O[C@@H]21,-15.2% (active),55.5%,51.6%,35.5%,54.7%,64.7%,21.6%,-22.4% (active),-10.8% (active),62.1%,19.8%,-34.4% (active),-99.3% (active),-13.1% (active),-59% (active),-66.2% (active),-6.35% (active),–,–
O=C(/C=C(O)/C=C/c1ccc(SC(F)(F)F)cc1)/C=C/c1ccc(SC(F)(F)F)cc1,83.2%,115%,–,66.5%,81%,91.4%,75.9%,72%,100%,101%,111%,94.2%,73.1%,101%,102%,96%,60.7%,76.1%,–
O=C(Nc1cccc(C2=NCCN2)c1)c1ccc(-c2ccc(C(=O)Nc3cccc(C4=NCCN4)c3)cc2)cc1,84.5%,82%,87%,86.3%,97.7%,36.9%,68.1%,97.9%,46.3%,105%,95.8%,61.7%,99.1%,138%,98.4%,107%,89.1%,80.9%,–
Nc1n[nH]c2cccc(C#Cc3cccc(C(=O)Nc4cc(CN5CCOCC5)cc(C(F)(F)F)c4)c3)c12,18%,44.1%,66.7%,51%,36.9%,29%,11.7%,7.72% (active),14.6%,4.06% (active),60.6%,39.1%,17.6%,67.7%,27%,48.8%,19.4%,–,–
